{"source": "PubChem BioAssay (Tox21)", "note": "Results filed as inconclusive are left out. Calls of active or inactive are those of the source. Calls follow the shape of the full dose curve."}
{"assay": "qHTS assay to identify small molecule agonists of the NFkB signaling pathway - cell viability counter screen (AID 1159515); also: nearly all actives have a fitted effect of over 55% in size", "conditions": "NFkB-bla ME-180 viability, CellTiter-Glo luminescence, 5 h; series mostly up to 61 µM", "how_it_was_run": "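Using the same wells as the NFkB reporter read, ME-180 NFkB-bla cells given compounds for 5 hr were assessed for viability via CellTiter-Glo, with luminescence taken after a 30 min room-temperature incubation.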"}
{"smiles": "Cc1cc(S(=O)(=O)O)ccc1N=Nc1c(O)ccc2ccccc12", "outcome": "inactive"}
{"smiles": "CCCc1c(OCCCOc2ccc(OCC(=O)O)cc2)ccc(C(C)=O)c1O", "outcome": "inactive"}
{"smiles": "COC(=O)Nc1nc2ccc(C(=O)c3cccs3)cc2[nH]1", "outcome": "inactive"}
{"smiles": "CCc1c2c(nc3ccc(OC(=O)N4CCC(N5CCCCC5)CC4)cc13)-c1cc3c(c(=O)n1C2)COC(=O)[C@]3(O)CC", "outcome": "inactive"}
{"smiles": "C1COCO1", "outcome": "inactive"}
{"smiles": "CN(C)CCOC1=Cc2ccccc2Sc2ccc(Cl)cc21", "outcome": "inactive"}
{"smiles": "CCOC(=O)CC(=O)C(=O)OCC", "outcome": "inactive"}
{"smiles": "Cc1ccc(Nc2nccc(N(C)c3ccc4c(C)n(C)nc4c3)n2)cc1S(N)(=O)=O", "outcome": "inactive"}
{"smiles": "O=C(N[C@@H](c1ccccc1)[C@@H]1CCCCN1)c1cccc(C(F)(F)F)c1Cl", "outcome": "inactive"}
{"smiles": "O=C(N/N=C/c1ccc([N+](=O)[O-])o1)c1ccc(O)cc1", "outcome": "inactive"}
{"smiles": "CC(C)CCCCCCOC(=O)CCCCC(=O)OCCCCCCC(C)C", "outcome": "inactive"}
{"smiles": "CCNC(=O)N1CCN(CCCC(c2ccc(F)cc2)c2ccc(F)cc2)CC1", "outcome": "inactive"}
{"smiles": "C[C@]12CCC(=O)C=C1C=C[C@@H]1[C@@H]2CC[C@@]2(C)[C@H]1CC[C@@]21CCC(=O)O1", "outcome": "inactive"}
{"smiles": "CCc1cccc(N(C)C(N)=Nc2cccc3ccccc23)c1", "outcome": "inactive"}
{"smiles": "CCCCC(=O)O[C@]1(C(=O)CO)CC[C@H]2[C@@H]3CCC4=CC(=O)CC[C@]4(C)[C@H]3[C@@H](O)C[C@@]21C", "outcome": "inactive"}
{"smiles": "CCC1(C)CC(=O)NC1=O", "note": "(stereo not drawn)", "outcome": "inactive"}
{"smiles": "CCCCCC=CCC=CCCCCCCCC(=O)OCC", "outcome": "inactive"}
{"smiles": "CC(=O)[C@H]1CC[C@H]2[C@@H]3C=CC4=CC(=O)CC[C@@]4(C)[C@@H]3CC[C@]12C", "outcome": "inactive"}
